Screening results as filed in PubChem BioAssay.
Tgondii IFNg – inhibitors of Toxoplasma gondii growth with IFN-gamma | activity change, negative = inhibition, % (test concentration not listed) | hit rate 3.8% among 69,000 | Toxoplasma gondii growth in IFN-gamma-treated host cells; active compounds read low; in the data active means activity change below about -70%, passing the limit was not always enough;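 further: host cells are HeLa cells infected with Toxoplasma gondii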
* marks the source's active call; other numbers are inactive results; ! = not active in a repeat. The full list was thinned out, with hits kept by preference.

SMILES	Tgondii IFNg
CC(=O)NC12CC3CC(C1)CC(C(=O)N1CCCC(c4nc5ccccc5[nH]4)C1)(C3)C2 (centres undefined)	13.7
CCOCC(=O)N1CCC2(CC1)CC(Nc1ncccn1)C2	3.4
COc1ccc(CNC(=O)Cn2ncc3c(N4CCC(C)CC4)ncnc32)cc1	-85.2*
CCOc1ccc(Nc2nc(-c3nnc(-c4ccc(OC)cc4)o3)nc3ccccc23)cc1	231.4
Cn1ccc2cc(CCC(=O)NCc3ccccn3)ccc21	-59.2
CCn1c(C2CCN(C(=O)CCn3c(C)cccc3=O)CC2)nn(C)c1=O	6.3
Cc1nc(-c2ccc(F)cc2)sc1CCNS(=O)(=O)c1ccc(Br)cc1	-4.8
CCc1ccc(CNc2nc(-c3ccc(OC)cc3)nc3ccccc23)cc1	-44.7
CSc1ccc(NC(=O)N2CCOC(Cc3ccc(F)cc3)C2)cc1 (centres undefined)	30.0
O=C(CN1CCCC1)N1CCc2ccccc21	-30.3
FC(F)(F)c1cccc(-c2ccc(-c3cccc(C(F)(F)F)c3)o2)c1	-10.5
COc1cccc(CNC(=O)Cn2c(=O)ccc3cc(S(=O)(=O)N4CCC(C)CC4)ccc32)c1	-80.1*
CCOC(=O)c1cnc2ccc(C(=O)OC)cc2c1Nc1ccc2c(c1)OCCO2	-72.4*!
Cc1nc(C(F)(F)F)ccc1C(=O)Sc1ccc(F)cc1	-1.1
Cn1ncc2c(N[C@H](CO)c3ccccc3)nc(C(C)(C)C)nc21	-13.3
CN(CC(=O)NC1CC(=O)N(c2ccc(F)cc2)C1)Cc1ccccn1 (centres undefined)	1.8
C=CCn1c(C(=O)N2CCN(c3ccccn3)CC2)cc2cc(S(=O)(=O)N(C)C)ccc21	-12.2
O=S(=O)(NCc1ccccc1)Nc1ccc(-n2ccnc2)cc1	3.7
O=C(c1c(F)cccc1F)N1CCN(S(=O)(=O)c2cc3c4c(c2)CCC(=O)N4CCC3)CC1	-29.9
Cc1cccc(-n2c(SCC(N)=O)nnc2-c2cccs2)c1C	-2.5
Cc1noc(C)c1-n1sc(=O)n(-c2ccc(F)cc2)c1=O	-3.8
Cc1occc1C(=O)N1C[C@@H]2COC[C@@]2(COc2ccc(C#N)cn2)C1	2.7
COCC(=O)N1CCCC2(CCC(=O)N2Cc2cccnc2)C1 (centres undefined)	-2.7
CN(C)CCn1cnc(-c2ccccc2)c1-c1ccc(-c2cncnc2)cc1	-3.3
COc1ccc(C(=O)N(Cc2ccc(Cl)cc2)C2(C(=O)NCc3ccccc3)CCN(C(C)=O)CC2)cc1	114.4
SMILES	Tgondii IFNg
Cc1cc(C)c2c(c1)[C@@H](N(Cc1cc(C(F)(F)F)cc(C(F)(F)F)c1)c1nnn(C)n1)CCCN2CC1CCC(C(=O)O)CC1 (some centres undefined)	-80.9*
COc1ccc(S(=O)(=O)Nc2ccc3c(c2)C(=O)N([C@H](C)CO)C[C@H](C)[C@H](CN(C)S(=O)(=O)c2ccc(Cl)cc2)OCCCC[C@@H](C)O3)cc1	-37.6
COc1ccc(S(=O)(=O)Nc2ccc3c(c2)C(=O)N([C@H](C)CO)C[C@H](C)[C@@H](CN(C)Cc2ccc(C(F)(F)F)cc2)OCCCC[C@@H](C)O3)cc1	-90.9*
CCc1nnsc1C(=O)N1CCCC1c1c(C)noc1C (centres undefined)	-43.2
Cc1cccc(S(=O)(=O)N2CCc3nc(-c4cnn(C)c4)nc(NC4CC4)c3C2)c1	-93.6*
COc1ccc(C(=O)/C=C/c2ccc(OC(=O)c3cc(OC)c(OC)c(OC)c3)cc2)cc1	-24.8
COC1C2CCC1N(C(=O)c1cnc(C)cn1)C2 (centres undefined)	-49.7
FC(F)(F)c1cc(Oc2ccccc2)ncc1-c1nnc(-c2ccccc2Cl)o1	-58.9
O=c1cc(O)c2ccccc2n1-c1ccccc1	46.1
Cc1nc(-c2ccccn2)nc(N2CCN(CCO)CC2)c1Cl	-13.5
CN(C)C1CCN(Cc2ccc(C(=O)Nc3ccc4c(cnn4C)c3)cc2)C1 (centres undefined)	79.0
CC(C)(C)NC(=O)CCN1CCOCC1	11.7
Cn1c(=O)c2c(nc(SCCN3CCCCC3)n2C)n(C)c1=O	-5.3
CCc1ccccc1NC(=O)c1c(O)c2cccnc2n(-c2ccc(F)cc2)c1=O	-79.5*
Cc1ccc(-c2cc(C(F)(F)F)nn2-c2nc(-c3ccccc3)cs2)cc1	-41.7
O=C(c1ccc2nsnc2c1)N1CCOC(C(=O)N2CCc3ccccc3C2)C1 (centres undefined)	6.4
Cc1cc(C)c2c(n1)sc1c3ccccc3c(N)nc12	-102.2*
